Reference: PubChem BioAssay AID1159580 (chemical genetic matrix, 2015)
Where “and” joins values, the source holds several entries; their conditions need not be identical. Identical values can stand only once. In all, about 5,500 compounds went through this assay and about 2,000 (36%) were called active. Inconclusive results (about 18%) are left out. No stated cut-off is given here; in the data, active means normalized growth mostly below about 0.91 (no sharp cut-off); inconclusive means no clear call, values can overlap the other calls; inactive means mostly above about 0.92. Some of the results follow.

Assay: chemical genetic growth profiling, strain panel (AID 1159580);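 further: tested at 20 µM; growth read once vehicle control cultures reached saturation at 30 °C; 1 = growth at the plate median or of vehicle wells; lower values mean less growth of the strain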
Settings: S. cerevisiae deletion strains, growth OD

Measured: normalized growth

CC(C)CCCC(C)C1CCC2C3CC(=O)[C@H]4C[C@@H](O)CC[C@]4(C)C3CC[C@]12C (stereo partly drawn)
active: locus YLR262C, strain YPT6 (second series), hits give low values 0.76
inactive: locus YAL021C, strain ccr4, hits give low values 0.997 | locus YAL026C, strain drs2, hits give low values 0.98 | locus YAL030W, strain snc1, hits give low values 1.01 | locus YBL061C, strain skt5, hits give low values 1 | locus YBR009C, strain hhf1, hits give low values 1 | locus YBR021W, strain FUR4, hits give low values 1.06 | locus YBR023C, strain chs3, hits give low values 1 | locus YBR171W, strain sec66, hits give low values 1 | locus YBR229C, strain ROT2, hits give low values 1.02 | locus YBR231C, strain swc5, hits give low values 0.975 | locus YBR279W, strain paf1, hits give low values 1.01 | locus YCL011C, strain gbp2, hits give low values 1.02 | locus YCL016C, strain dcc1, hits give low values 1.01 | locus YCL029C, strain bik1, hits give low values 1.01 | locus YCL061C, strain MRC1, hits give low values 1.01 | locus YCL069W, strain vba3, hits give low values 1.03 | locus YCR088W, strain abp1, hits give low values 1 | locus YDL005C, strain med2, hits give low values 1.01 | locus YDL035C, strain GPR1, hits give low values 1.01 | locus YDL040C, strain nat1, hits give low values 1.01 | locus YDL074C, strain BRE1, hits give low values 1.05 | locus YDL101C, strain DUN1, hits give low values 1.02 | locus YDL185W, strain tfp1, hits give low values 1.07 | locus YDL192W, strain arf1, hits give low values 1.02 | locus YDR001C, strain nth1, hits give low values 1.02 | locus YDR069C, strain doa4, hits give low values 1 | locus YDR101C, strain arx1, hits give low values 1.01 | locus YDR137W, strain rgp1, hits give low values 0.908 | locus YDR150W, strain NUM1, hits give low values 1 | locus YDR159W, strain sac3, hits give low values 0.963 | locus YDR162C, strain NBP2, hits give low values 1.04 | locus YDR195W, strain ref2 1.01 | locus YDR297W, strain sur2, hits give low values 1 | locus YDR318W, strain mcm21, hits give low values 1.01 | locus YDR334W, strain swr1, hits give low values 1.02 | locus YDR335W, strain msn5, hits give low values 1.02 | locus YDR388W, hits give low values 1.01 | locus YDR392W, strain spt3, hits give low values 0.942 | locus YDR502C, strain sam2, hits give low values 1.01 | locus YEL003W, strain gim4, hits give low values 1.01 | locus YEL037C, strain rad23, hits give low values 1 | locus YEL061C, strain CIN8 (second series), hits give low values 1.01 | locus YEL061C, strain CIN8, hits give low values 1 | locus YER015W, strain faa2, hits give low values 1 | locus YER016W, strain bim1, hits give low values 1.01 | locus YER110C, hits give low values 1 | locus YER111C, strain swi4, hits give low values 1 | locus YER155C, strain BEM2 (second series), hits give low values 1.07 | locus YER155C, strain BEM2, hits give low values 0.997 | locus YER167W, strain BCK2, hits give low values 1.03 | locus YFR010W, strain ubp6, hits give low values 1.02 | locus YGL078C, strain dbp3, hits give low values 1.01 | locus YGL086W, strain mad1, hits give low values 1.03 | locus YGL167C, strain pmr1, hits give low values 0.998 | locus YGL173C, strain kem1, hits give low values 1 | locus YGL227W, strain vid30, hits give low values 1.01 | locus YGL240W, strain doc1, hits give low values 0.904 | locus YGL248W, strain PDE1, hits give low values 1.01 | locus YGL253W, strain hxk2, hits give low values 1.02 | locus YGR135W, strain pre9, hits give low values 1 | locus YGR252W, strain gcn5, hits give low values 1.06 | locus YHR013C, strain ard1, hits give low values 1.01 | locus YHR027C, strain rpn1, hits give low values 1.01 | locus YHR030C, strain SLT2, hits give low values 1.02 and 1.05 | locus YHR079C, strain IRE1 (second series), hits give low values 0.99 | locus YHR079C, strain IRE1, hits give low values 1.04 | locus YHR094C, strain hxt1, hits give low values 1.01 | locus YHR129C, strain ARP1, hits give low values 1.02 | locus YHR142W, strain chs7, hits give low values 1.04 | locus YHR200W, strain rpn10, hits give low values 1.03 | locus YIL066C, strain RNR3, hits give low values 1.04 | locus YIL073C, strain SPO22, hits give low values 1.05 | locus YIL125W, strain kgd1, hits give low values 0.998 | locus YIR030C, strain dcg1, hits give low values 1.01 | locus YJL092W, strain hpr5, hits give low values 1.02 | locus YJL095W, strain BCK1 (second series), hits give low values 1.01 | locus YJL095W, strain BCK1, hits give low values 1.03 | locus YJL115W, strain asf1, hits give low values 0.991 | locus YJL129C, strain trk1, hits give low values 1.04 | locus YJL134W, strain LCB3, hits give low values 1.01 | locus YJL154C, strain vps35, hits give low values 1.02 | locus YJL164C, strain tpk1, hits give low values 1.01 | locus YJL166W, strain qcr8, hits give low values 1.06 | locus YJL168C, strain set2, hits give low values 1 | locus YJL187C, strain SWE1 (second series), hits give low values 1.01 | locus YJL187C, strain SWE1, hits give low values 1.02 | locus YJR043C, strain POL32, hits give low values 1.05 | locus YJR066W, strain TOR1, hits give low values 0.998 | locus YKL009W, strain mrt4, hits give low values 1.01 | locus YKL068W, hits give low values 1.02 | locus YKL085W, strain MDH1 (second series), hits give low values 1.01 | locus YKL085W, strain MDH1, hits give low values 1.01 | locus YKL160W, strain elf1, hits give low values 1.02 | locus YKL190W, strain CNB1, hits give low values 1.02 | locus YKR001C, strain vps1, hits give low values 1.02 | locus YKR026C, strain gcn3, hits give low values 1 | locus YKR091W, strain srl3, hits give low values 1.01 | locus YLL001W, strain dnm1, hits give low values 0.982 | locus YLL026W, hits give low values 0.999 | locus YLL041C, strain sdh2, hits give low values 1.01 | locus YLR027C, strain aat2, hits give low values 0.99 | locus YLR039C, strain RIC1, hits give low values 0.767 | locus YLR058C, strain SHM2, hits give low values 1.01 | locus YLR102C, strain apc9, hits give low values 1.01 | locus YLR113W, strain HOG1, hits give low values 0.986 | locus YLR221C, strain rsa3, hits give low values 0.991 | locus YLR258W, strain gsy2, hits give low values 0.994 | locus YLR262C, strain YPT6, hits give low values 0.831 | locus YLR268W, strain sec22, hits give low values 1.03 | locus YLR320W, strain mms22, hits give low values 1.02 | locus YLR330W, strain CHS5, hits give low values 1.01 | locus YLR342W, strain FKS1 (second series), hits give low values 1.02 | locus YLR342W, strain FKS1, hits give low values 1.01 | locus YLR357W, strain rsc2, hits give low values 1.04 | locus YLR370C, strain arc18, hits give low values 1.02 | locus YLR371W, strain rom2, hits give low values 1 | locus YLR384C, strain iki3, hits give low values 0.99 | locus YLR418C, strain cdc73, hits give low values 1.08 | locus YML016C, strain PPZ1, hits give low values 0.995 | locus YML032C, strain rad52, hits give low values 1 | locus YML120C, strain ndi1, hits give low values 1.02 | locus YML124C, strain tub3, hits give low values 1 | locus YMR058W, strain fet3, hits give low values 1.01 | locus YMR078C, strain ctf18, hits give low values 1.04 | locus YMR125W, strain sto1, hits give low values 1.02 | locus YMR129W, hits give low values 1 | locus YMR205C, strain PFK2, hits give low values 1.02 | locus YMR223W, strain ubp8, hits give low values 1.01 | locus YMR231W, strain pep5, hits give low values 1.02 | locus YMR307W, strain GAS1, hits give low values 1.12 | locus YNL067W, strain RPL9B, hits give low values 1.03 | locus YNL071W, strain lat1, hits give low values 1.02 | locus YNL183C, strain NPR1, hits give low values 1 | locus YNL209W, strain ssb2, hits give low values 1.01 | locus YNL233W, strain BNI4, hits give low values 1.04 | locus YNL248C, strain rpa49, hits give low values 1 | locus YNL250W, strain rad50, hits give low values 1 | locus YNL271C, strain bni1, hits give low values 1 | locus YNL298W, strain CLA4, hits give low values 1.01 | locus YNL307C, strain MCK1, hits give low values 1.04 | locus YNL322C, strain KRE1 (second series), hits give low values 1.01 | locus YNR049C, strain mso1, hits give low values 1 | locus YNR052C, strain pop2, hits give low values 0.997 | locus YOL006C, strain TOP1, hits give low values 1.14 | locus YOL012C, strain htz1 1.15 | locus YOL147C, strain pex11, hits give low values 1.01 | locus YOR001W, strain rrp6, hits give low values 0.969 | locus YOR061W, strain CKA2, hits give low values 1.02 | locus YOR069W, strain VPS5, hits give low values 1 | locus YOR070C, strain gyp1, hits give low values 0.989 | locus YOR080W, strain dia2, hits give low values 0.998 | locus YOR083W, strain WHI5, hits give low values 1.02 | locus YOR106W, strain vam3, hits give low values 1.02 | locus YOR136W, strain idh2, hits give low values 1 | locus YOR144C, strain elg1, hits give low values 1 | locus YOR184W, strain ser1, hits give low values 1.04 | locus YOR231W, strain MKK1, hits give low values 1.02 | locus YOR265W, strain rbl2, hits give low values 1 | locus YOR270C, strain vph1, hits give low values 1.04 | locus YOR290C, strain snf2, hits give low values 1.03 | locus YOR316C, strain cot1, hits give low values 1 | locus YPL051W, strain arl3, hits give low values 0.985 | locus YPL055C, strain LGE1, hits give low values 1.07 | locus YPL078C, strain atp4, hits give low values 1.02 | locus YPL106C, strain sse1, hits give low values 1.02 | locus YPL240C, strain hsp82, hits give low values 1.01 | locus YPL256C, strain CLN2, hits give low values 1.04 | locus YPR119W, strain clb2, hits give low values 1 | locus YPR141C, strain kar3, hits give low values 1.01 | locus YPR163C, strain tif3, hits give low values 1.01 | locus YPR167C, strain met16, hits give low values 0.995 | strain wtn01, hits give low values 1.03
